From PubChem BioAssay (EPA / NIEHS) come the findings set out here.

Records with an inconclusive call do not appear. Calls of active or inactive are those of the source. How the source made its calls: active means hit-call score of the fitted dose curve at least 0.9, where 1 is the maximum; inconclusive means response in the unintended direction; inactive means score below 0.9.

Hepatocyte nuclear factor 4-alpha (Homo sapiens), sequence (P41235 whole entry, looked up): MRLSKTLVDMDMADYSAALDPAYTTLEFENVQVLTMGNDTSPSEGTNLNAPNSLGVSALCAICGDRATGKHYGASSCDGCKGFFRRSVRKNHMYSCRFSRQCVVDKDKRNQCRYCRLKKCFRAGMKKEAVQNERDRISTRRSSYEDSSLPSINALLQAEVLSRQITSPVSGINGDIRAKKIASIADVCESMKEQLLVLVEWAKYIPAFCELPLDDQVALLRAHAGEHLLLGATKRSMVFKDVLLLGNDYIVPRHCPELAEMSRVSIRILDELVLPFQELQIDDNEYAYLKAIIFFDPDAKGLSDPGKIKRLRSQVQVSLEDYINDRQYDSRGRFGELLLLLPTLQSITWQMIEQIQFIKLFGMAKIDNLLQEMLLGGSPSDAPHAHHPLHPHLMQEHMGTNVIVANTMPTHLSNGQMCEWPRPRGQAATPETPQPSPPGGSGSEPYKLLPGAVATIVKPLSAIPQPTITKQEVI

The target of the assay is Hepatocyte nuclear factor 4-alpha (Homo sapiens) (UniProt P41235). The assay can be described thus: ATG_HNF4a_TRANS: Attagene TRANS-FACTORIAL HepG2 Assay for human Hepatocyte Nuclear Factor 4 alpha (HNF4a) (AID 2282982). Conditions: HepG2 HNF4a transactivation reporter, mRNA readout. The protocol:
ATG_TRANS is a cell-based, multiplexed-readout assay that uses HepG2, a human liver cell line, with measurements taken at 24 hours after chemical dosing in a 24-well plate.ATG_HNF4a_TRANS is one of 30 assay component(s) measured or calculated from the ATG_TRANS assay. It is designed to make measurements of mRNA induction, a form of inducible reporter, as detected with fluorescence intensity signals by Reverse transcription polymerase chain reaction (RT-PCR) and Capillary electrophoresis technology.Data from the assay component ATG_HNF4a_TRANS was analyzed into 1 assay endpoint. This assay endpoint, ATG_HNF4a_TRANS, was analyzed in the positive analysis fitting direction relative to DMSO as the negative control and baseline of activity. Using a type of inducible reporter, measures of mRNA for gain-of-signal activity can be used to understand the reporter gene at the transcription factor-level as they relate to the gene HNF4A. Furthermore, this assay endpoint can be referred to as a primary readout, because this assay has produced multiple assay endpoints where this one serves a reporter gene function. To generalize the intended target to other relatable targets, this assay endpoint is annotated to the nuclear receptor intended target family, where the subfamily is orphan.
Human liver HepG2 cells are transiently transfected with multiple reporter transcription units (MRTUs) in 6-well plates using FuGene 6 reagent (Roche; 3 ml FuGene/1 mg DNA). The MRTU constructs are regulated by a cis-regulating element (promoter). […] A major difference between the CIS and TRANS system is that in CIS activities of endogenous TFs are measured, whereas the TRANS assay evaluates changes in activities of exogenous, chimeric NR-Gal4 proteins. […] At the end of 24 hour incubation, total RNA was isolated using TriZol reagent (Invitrogen). The isolated RNA is then reverse-transcribed using oligo(dT) primer and Mo-MLV reverse transcriptase (Invitrogen) with DNAse I (Ambion) treatment for 30 min. The one-tenth of the produced cDNA was amplified by PCR using Taq DNA polymerase (Invitrogen) and two reporter sequence-specific primers. The PCR products were fluorescently labeled by primer extension with 6-arboxyfluorescein (6-FAM) 5'-labeled reporter sequence-specific primer (2 min at 95 C, 20 s at 68 C and 10 min at 72 C) and these products were digested with 5U of HpaI (New England Biolabs) for 2h at 37 C. The fragments were purified using Qiaquick PCR columns (Qiagen), analyzed on an ABI 3130xL genetic analyzer (Applied Biosystems) with peak positions identified by using a set of X-rhodamine (ROX)-labeled MapMarker1000 molecular weight standards (BioVentures). The raw capillary electrophoresis data was processed using Attagraph software (Attagene).
With `CCOC(=O)CCCCCCCCC(=O)OCC`, the result was inactive.

With `C=CC(C)(CCC=C(C)C)OC(=O)CC` (stereo not given), the outcome was inactive.

Regarding `O=C(O)c1cccc(Cl)n1`, the result was inactive.

Take `CN(C)C(=O)Nc1ccccc1`: the result was inactive.

With `Brc1cc(Br)cc(Br)c1`, the result was inactive.

Take `CCOC(=O)C(=O)OCC`: the compound was called inactive.

Turning to `CC(=O)Oc1c(C)c(C)c2c(c1C)CC[C@@](C)(CCC[C@H](C)CCC[C@H](C)CCCC(C)C)O2`, the outcome was inactive.

As for `O=C(OCc1ccccc1)c1ccccc1O`, the compound was classed as inactive.

On to `COC(=O)C(C)Oc1ccc(Oc2ncc(C(F)(F)F)cc2Cl)cc1` (stereo not given), for which the outcome was inactive.

As for `O=c1cc(-c2ccc(O)cc2)oc2cc(O)cc(O)c12`, the compound was called inactive.

With `CN1CCc2cccc3c2[C@H]1Cc1ccc(O)c(O)c1-3`, the compound was called inactive.

Turning to `CCCCCCC(C)O` (stereo not given), the result was inactive.

Consider `CC(CO)(CO)[N+](=O)[O-]`, for which the compound was called inactive.

Take `C=CC(C)CCCC(C)(C)O` (stereo not given): the compound was classed as inactive.

For the compound `CC(C)(CO)CO`, the call was inactive.

As to `CCCCOCCOCCOCCO`, the outcome was inactive.

As for `CCCCN(CCO)CCO`, the outcome was inactive.

As to `NC(=O)c1cccnc1`, the call was inactive.

Consider `FC(F)(F)c1ccc(Cl)c(Cl)c1`, for which the result was inactive.

As to `CC(C)CCOC(=O)CC(C)C`, the result was inactive.

Take `c1ccc(OCCOc2ccccc2)cc1`: the compound was classed as inactive.

For `O=S1(=O)CC(Cl)(Cl)C(Cl)(Cl)C1`, the outcome was inactive.

In the case of `CCC=C(C)C=O`, the outcome was inactive.

In the case of `C=C(C)C(N)=O`, the outcome was inactive.

Take `CCO[Si](CC)(OCC)OCC`: the compound was classed as inactive.

For the compound `CC(C)=CC(=O)O`, the call was inactive.

On to `C=CC(=O)OCC(CO)(COC(=O)C=C)COC(=O)C=C`, for which the outcome was inactive.

For `OCC=Cc1ccccc1`, the result was inactive.

For `COc1ccc(N)c(C)c1`, the compound was called inactive.

As to `CC(C)(O)C(=O)c1ccc(OCCO)cc1`, the compound was called inactive.

In the case of `CCOC(=O)CC(C)C`, the compound was called inactive.

For the compound `CC(C)(C)c1cc(CCC(=O)OCCSCCOC(=O)CCc2cc(C(C)(C)C)c(O)c(C(C)(C)C)c2)cc(C(C)(C)C)c1O`, the call was inactive.

For the compound `C1CCCNCC1`, the outcome was inactive.

Consider `O=S(=O)(O)CCCN1CCOCC1`, for which the call was inactive.

For the compound `CCCCCCCCOC(=O)c1ccc(O)cc1`, the result was inactive.

For the compound `CCCCCCCCOC(C)=O`, the result was inactive.

`CC/C=C\C#N`: the compound was classed as inactive.

With `CC1=CCC(=C(C)C)CC1`, the result was inactive.

`Nc1ccn([C@H]2CC[C@@H](CO)O2)c(=O)n1`: the compound was called inactive.

In the case of `CC(=O)CCC=C(C)CCC=C(C)C`, the compound was called inactive.
